Data published in the supplement of paper PMC5662767.
Where a name gives a salt, the structure may show the parent alone.

System: Drosophila S2 cl14 SmoIP sensor cells
Experiment: normalized SmoIP GFP fluorescence (untreated unstimulated = 0%, untreated Hh-stimulated = 100%); higher = more Smo activation sensor fluorescence
Details: stimulation: Hh conditioned medium (+Hh); compound concentration: 2 uM; 24 h
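Further: flow cytometry read-out as median GFP intensity of gated cells, compounds added 30 min before Hh-conditioned or mock medium, mock-treated cells serving as unstimulated baseline.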

Row | SMILES | normalized SmoIP GFP fluorescence [%]
1 | Cc1cccc(C)c1NC(=O)CN1CCCC1=O [Nefiracetam(Translon)] | 138
2 | N#CC(C#N)=Cc1ccc(O)c(O)c1 [ag-18-tyrphostin-23] | 147
3 | CC(=O)Nc1ccc(OC[C@](C)(O)C(=O)Nc2ccc([N+](=O)[O-])c(C(F)(F)F)c2)cc1 [Andarine] | 107
4 | CCC(COC(=O)c1cc(OC)c(OC)c(OC)c1)(c1ccccc1)N(C)C (configuration not stated) [trimebutine] | 111
5 | Fc1cc(F)c2c(c1)[C@H]1C=CC[C@H]1C(c1cccnc1)N2 (some centres not stated) [golgicide-a] | 101
6 | C[C@]12CCC(=O)C(O)=C1CC[C@@H]1[C@@H]2CC[C@]2(C)C(=O)CC[C@@H]12 [Formestane] | 93.9
7 | C[C@@H]1O[C@@H](O[C@H]2C[C@@H](O)[C@]3(CO)[C@H]4[C@H](O)C[C@]5(C)[C@@H](C6=CC(=O)OC6)CC[C@]5(O)[C@@H]4CC[C@]3(O)C2)[C@H](O)[C@H](O)[C@H]1O [ouabain] | 102
8 | CCN1CCN(C(=O)Cc2ccc(Nc3ncc(F)c(Nc4ccc(C(=O)Nc5ccccc5Cl)cc4)n3)cc2)CC1 [Aurora-A-Inhibitor-I] | 151
9 | CN1CCC(c2c[nH]c3ccc(O)cc23)CC1 | 111
10 | CN1[C@@H]2C[C@@H](OC(=O)[C@H](CO)c3ccccc3)C[C@H]1[C@@H]1O[C@@H]12 [Scopolamine-hydrobromide] | 113
11 | CN1[C@@H]2CC(O)C[C@H]1[C@@H]1O[C@@H]12 (some centres not stated) [scopine] | 142
12 | C[C@H]1CNCCc2ccc(Cl)cc21 [lorcaserin-hcl] | 99.3
